TrxR1 substrate – is turned over as a substrate by rat TrxR1; AID 588456; 0.01% of 390,000 active; Potency, µM (highest dose often 114 µM), for inactives: top-dose activity change, negative = substrate turnover; purified TrxR1 substrate turnover, NADPH consumption readout; note: % is set by controls: 0 for no effect and ±100 for the full control effect; nearly all actives have a fitted effect of over 50% in size
Target sequence (O89049 whole entry, looked up): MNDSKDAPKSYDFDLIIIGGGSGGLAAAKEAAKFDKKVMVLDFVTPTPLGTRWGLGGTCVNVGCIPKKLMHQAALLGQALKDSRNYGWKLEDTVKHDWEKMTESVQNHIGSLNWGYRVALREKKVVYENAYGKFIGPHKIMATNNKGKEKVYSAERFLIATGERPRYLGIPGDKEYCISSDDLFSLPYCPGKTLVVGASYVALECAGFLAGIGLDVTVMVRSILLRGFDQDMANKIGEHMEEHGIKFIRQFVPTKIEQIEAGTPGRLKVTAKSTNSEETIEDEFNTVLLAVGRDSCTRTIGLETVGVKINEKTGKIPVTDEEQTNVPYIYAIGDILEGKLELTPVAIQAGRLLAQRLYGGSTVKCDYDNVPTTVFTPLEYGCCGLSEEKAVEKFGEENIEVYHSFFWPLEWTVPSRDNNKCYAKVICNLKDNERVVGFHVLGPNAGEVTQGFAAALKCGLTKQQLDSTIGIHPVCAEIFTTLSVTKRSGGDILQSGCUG
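Rat TrxR1, dispensed at 90 nM, was prereduced with 400 uM NADPH (final) for 5 min at ~22 deg C, then incubated with compound 15 min before 400 uM selenite. A first-read NADPH fluorescence drop versus no-compound background flagged substrates.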
Nrf2 block – blocks Nrf2 signaling; A549 ARE-Fluc reporter, luciferase luminescence, 18-24 h; Potency, µM (titrated, usually from 46 µM), for the others: top-dose activity change, negative = inhibition, most hits filed as inhibitors; 2.1% of 360,000 active; note: % is set by controls: 0 for no effect and ±100 for the full control effect; nearly all actives have a fitted effect of over 60% in size
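A549 ARE_Fluc cells (5000/well, 5% FBS OPTI-MEM) pre-incubated 2 h, then treated with compounds 18-24 h at 37C/5% CO2 in concentration-response. CellTiter-Fluor viability read first; BugLite luciferase luminescence after 15 min at room temperature gives Nrf2 activity.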
GALK inhibitor – galactokinase (human) inhibition; P51570; Purified GALK, Kinase-Glo residual ATP luminescence; Potency, µM (series often up to 57.5 µM), for the others: at the highest dose activity change, negative = inhibition, hits mostly inhibitors; 0.007% of 270,000 active; AID 1868; note: % is set by controls: 0 for no effect and ±100 for the full control effect
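Galactose (100 uM) and ATP (35 uM) were turned over by 5 nM GALK for 1 h at RT. Kinase-Glo Plus then converted the remaining ATP into a luminescent signal.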
rTrxR1 inhibitor – inhibitors of rat thioredoxin reductase 1; O89049; 1% of 390,000 active; Potency, µM (series often up to 114 µM), inactives show at the top dose activity change, negative = inhibition, hits mostly inhibitors; recombinant rTrxR1, NADPH fluorescence consumption, selenite substrate; note: % is set by controls: 0 for no effect and ±100 for the full control effect; nearly all actives have a fitted effect of over 65% in size
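Rat TrxR1 (90 nM in the dispensed reagent) was pre-reduced with 400 uM NADPH for 5 min at room temperature, then incubated with compound for 15 min. After 400 uM selenite was added, NADPH fluorescence (Ex 340/Em 450 nm) was followed for 8 min.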
Nrf2 ARE act – activators of Nrf2 (ARE) signaling; AREc32 ARE-luciferase reporter (MCF7-derived line), luminescence, 24 h; Potency, µM (highest dose often 46.1 µM), for inactives: at the top dose activation, hits mostly activators; 0.31% of 410,000 active; AID 624171; note: % of control where 0% means no effect; nearly all actives have a fitted effect of over 65% in size
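Cells of the AREc32 ARE-luciferase line are plated in OPTI-MEM containing 5% FBS and left overnight at 37 deg C. Compounds are pinned in, incubation continues 24 hr, and firefly luciferase signal is then measured.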
A549 tox – A549 cytotoxicity, counter-screen for Nrf2 inhibitors. Potency, µM (series often up to 46 µM), for the others: top-dose activity change, negative = cytotoxicity, usual class: inhibitors. A549 ARE-Fluc cells, CellTiter-Fluor viability, 18-24 h. AID 504648. 0.16% of 390,000 active; note: % is set by controls: 0 for no effect and ±100 for the full control effect
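A549 ARE-Fluc cells in 5% FBS OPTI-MEM, 5000 cells/well, rested 2 h then exposed to compounds in concentration-response for 18-24 h at 37 °C. Viability by CellTiter-Fluor fluorescence (Ex 405/Em 525) after 30 min; luciferase luminescence (BugLite, 15 min, RT) read afterwards.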
* hit, by the source's call; ? = inconclusive; nt = no result given; [ ] = dose if it differs, or a comment. The list is not random: actives were taken first. Their share in the collection is about 3%. Calls come from the whole dose curve; as a rule, active = well fitted curve in the direction sought with a large enough effect; inconclusive = small, poorly fitted or top-dose-only effect, or another doubt; inactive = no such curve, though single readings can be large; an effect the other way counts as inactive or inconclusive. Potency is the fitted concentration of half-maximal effect.

SMILES	TrxR1 substrate	Nrf2 block	GALK inhibitor	rTrxR1 inhibitor	Nrf2 ARE act	A549 tox
CC(C)n1cnc2c(NCc3ccccc3)cc(N[C@H](C)CO)cc21	-2.5%	?	nt	-1.7%	-3.2%	23.1µM*
Cc1ccc(-c2nc(C(=O)NCC3CCCO3)cc3c2[nH]c2ccccc23)cc1 (centres undefined)	41.6%	?	nt	49.3%	3.5%	-18.0%
O=C(CSc1nnc(-c2ccccc2)c(-c2ccccc2)n1)NC1CCCCC1	-3.3%[57.1 µM]	?	nt	0.5%[57.1 µM]	-0.3%	-14.9%
NC(=O)COc1ccccc1C(=O)Nc1ccccc1	3.3%	nt	nt	5.6%	nt	nt
O=C(/C=C/c1ccc(Cl)cc1)c1cccnc1	-0.3%	19.9%	-0.1%	31.6µM*	?	-14.0%
Cc1cc(/C=C/c2ccnc3ccccc23)ccc1N	-9.1%	nt	nt	-5.1%	nt	nt
CC1=NN(c2nc3ccccc3[nH]2)C(=O)/C1=C/N(C)C	12.4%[11.4 µM]	18.4µM*	12.0%	64.1%[11.4 µM]	-0.4%	-2.6%
CS(=O)(=O)c1ccc(C(=O)OCC(=O)N2CCN(CCC3CCCCC3)CC2)cc1[N+](=O)[O-]	nt	nt	nt	nt	-4.7%	nt
CCC(=O)N(CCC(c1ccc(C)cc1)c1ccco1)Cc1ccco1 (centres undefined)	-1.9%	-5.0%	-5.8%	35.5µM*	6.7%	2.7%
CC(=O)c1ccc(NS(=O)(=O)c2cnc(N)nc2)cc1	-4.0%[57.1 µM]	nt	nt	3.8%[57.1 µM]	-0.8%	-0.8%
CC1=NN(c2ccccc2)C(=O)/C1=C/N(C)C	7.3%	-2.1%	-0.7%	-5.2%	-0.2%	0.4%
COc1ccc2cc(S(=O)(=O)c3ccccc3F)c(=O)oc2c1	256.2%	10.2%	nt	151.9%	?	-8.6%
CSc1nc(O)c(C(c2ccc(OC(C)C)cc2)c2c(O)nc(SC)[nH]c2=O)c(=O)[nH]1	3.0%[57.1 µM]	3.1%	nt	11.2µM*	3.1%	1.7%
O=C(NCCc1ccccc1Cl)c1ccc2c(c1)nc1n2CCCCC1	-2.4%[57.1 µM]	nt	nt	6.8%[57.1 µM]	-4.3%	-5.5%
CCOC(=O)c1ccccc1NC(=O)CSc1nc2ncccc2o1	2.6%[57.1 µM]	14.8%	nt	13.0%[57.1 µM]	3.2%	-0.4%
CSC1(SC2=NCCN2)SC2(NCCN2)S1	-9.0%	8.2µM*	nt	-19.0%	23.9%	7.31µM*
COc1ccc(N2CC(NC(=O)c3ccc(S(=O)(=O)N4CCCC4)cc3)CC2=O)cc1 (centres undefined)	8.2%[57.1 µM]	nt	nt	8.2%[57.1 µM]	-0.7%	3.5%
CCOc1ccc(/C=C(\C#N)c2nc(-c3cc4ccccc4oc3=O)cs2)c(OCC)c1	-1.4%	4.0%	nt	9.8%	-0.3%	0.6%
CSC1=NC2(CCN(C(=O)NC3CCCCC3)CC2)N=C1c1ccc(C)c(C)c1	1.6%	3.8%	nt	5.8%	-0.4%	-2.8%
COc1ncccc1-c1cc2nc(NCCNC(C)=O)n(C)c(=O)c2s1	nt	nt	nt	nt	3.55µM*	nt
O=C(NCc1ccccc1)c1c(Cl)nc(Cl)c(Cl)c1Cl	5.0%	-20.7%	-2.6%	21.5%	10µM*	1.3%
Clc1ccc(/C=C/c2ccc3ccccc3n2)cc1Cl	-4.0%	nt	nt	?	nt	nt
CC(=O)c1ccc(N2CCN(C(=O)C3CCN(S(=O)(=O)c4ccc5c(c4)CC(C)N5C(C)=O)CC3)CC2)cc1 (centres undefined)	-8.8%	14.6µM*	-1.0%	1.5%	2.8%	-0.5%
CC(C)(C)OC(=O)NS(=O)(=O)NOCc1ccccc1	1.9%	nt	nt	-6.7%	nt	nt
O=C(NCc1ccc(F)cc1)c1cc(S(=O)(=O)N2CCCCC2)ccc1Cl	-5.1%	-18.9%	nt	6.5%	0.1%	-7.8%
SMILES	TrxR1 substrate	Nrf2 block	GALK inhibitor	rTrxR1 inhibitor	Nrf2 ARE act	A549 tox
Cc1csc2nc(NC(=O)c3ccccc3)sc(=O)c12	16.1%	?	nt	-5.4%[57.1 µM]	3.16µM*	-1.2%
Clc1ccsc1-c1ccnc(-n2cccc2)n1	-1.3%	?	-0.1%	13.7%	10µM*	8.3%
Nc1c(C(=O)NCCc2ccccc2)sc2nc(N3CCOCC3)c3c(c12)CCCC3	175.7%	?	-0.6%	101.7%	-0.2%	2.8%
C=CCOc1ccc(/C=C/C(=O)OCC(=O)N2CCC(c3ccccc3)=N2)cc1	-3.3%	20.6µM*	nt	23.6%	1.0%	-0.7%
CCN(CCCNC(=O)c1cc2cc3ccc(C)cc3nc2s1)c1ccccc1	-7.8%	0.5%	nt	3.3%	5.0%	0.9%
Cc1ccc(CONC(=O)c2cccc([N+](=O)[O-])c2)cc1	-6.2%	23.1%	nt	-8.4%	-0.1%	-0.4%
COC1(OC)C=CC(=O)C=C1NC(=O)c1ccccc1OC(C)=O	-4.5%[57.1 µM]	-28.8%	nt	12.6µM*	?	-1.8%
CCC/C=C1/CCCOC(C(=O)NCc2ccc(C)o2)(C(F)(F)F)C1 (centres undefined)	-8.7%	9.4%	nt	12.6µM*	?	6.1%
Cc1ccc2cc(CN(CCN3CCOCC3)Cc3nnnn3Cc3ccco3)c(=O)[nH]c2c1C	2.2%	12.1%	-1.2%	-26.0%	-0.6%	1.2%
COc1ccc(-c2noc(N3CCN(c4cccc(Cl)c4)CC3)n2)cc1OC	-4.5%	23.1µM*	nt	25.4%	0.2%	-5.2%
O=C(NCc1nc2cccnc2n1Cc1ccc(F)cc1)c1ccccc1C(F)(F)F	0.5%[57.1 µM]	nt	nt	13.4%[57.1 µM]	0.5%	3.2%
N#Cc1ccc(CSc2nnc(Cc3cccs3)n2Cc2ccco2)cc1	-4.9%	2.1%	0.3%	39.8µM*	4.2%	2.4%
O=C(Nc1nc(-c2ccccc2)cs1)C1CCCN(S(=O)(=O)c2cccc([N+](=O)[O-])c2)C1 (centres undefined)	-8.1%	?	2.2%	-5.0%	3.0%	-15.0%
Cc1ccc2[nH]c(O)c(N=NC(N)=S)c2c1	-8.8%	-23.7%	-1.9%	-14.8%	-0.4%	-3.4%
CC(=O)Nc1ccc(CNc2ncnc3ccc(-c4c(C)noc4C)cc23)cc1	2.2%	?	nt	14.1%	?	3.2%
COC(CN(C(=O)CCl)C(C(=O)NC1CCCCC1)c1ccccc1C)OC (centres undefined)	2.4%	?	3.7%	39.8µM*	?	-15.2%
CC(C)C(NS(=O)(=O)c1c(Cl)cccc1Cl)C(=O)OCC(=O)c1c[nH]c2ccccc12 (centres undefined)	-12.1%	23.1µM*	-5.9%	-12.3%	0.5%[9.22 µM]	?
COc1cc(NC(=O)NCCn2nnc3cc(S(=O)(=O)N(C)C)ccc32)cc(OC)c1OC	2.1%[57.1 µM]	nt	nt	8.6%[57.1 µM]	-0.7%	-11.5%
O=C(/C=C/c1ccc(Cl)cc1)NC(=S)Nc1ccc(N2CCOCC2)c(Cl)c1	-6.5%	16.4µM*	0.4%	7.2%[57.1 µM]	-0.9%	-12.3%
O=C(Nc1ccc(O)cc1)C1CCCN1S(=O)(=O)c1ccc(F)cc1 (centres undefined)	-8.7%	14.6µM*	-0.1%	-16.4%	0.2%	-10.8%

Compound activity (PubChem BioAssay)
